About 30 (2%) of roughly 1,300 compounds were called active. Where a call stands in place of a potency, no number is given. Not shown: some 10% with an inconclusive outcome. The sample holds actives, similar compounds and a random draw of the others, so the mix is not that of the screen. The call rests on the fitted dose curve; in most records, active means well fitted inhibition curve with a large enough effect; inconclusive means small, poorly fitted or top-dose-only effect; inactive means flat fitted curve, though single readings scatter.
Potency means the concentration at half of the fitted maximal effect.

A short description of the assay: qHTS for antagonists of the Thyroid Stimulation Hormone Receptor: Hit Validation in HTRF Activity in a Luteinizing Hormone Receptor Cell Line. Conditions: LHR-expressing cell line, cAMP HTRF, antagonist mode; series mostly up to 58 µM. An excerpt: The thyroid-stimulating hormone receptor (TSHR) is a member of the 7 trans-membrane-spanning receptor (7TMR) family of cell surface receptors. TSHR-mediated hyperthyroidism is important in thyroid pathology. The development of small molecule antagonists of TSHR may lead to therapeutic approaches for TSHR-mediated hyperthyroidism caused by constitutively activating mutations or stimulating auto-antibodies associated with Graves' disease. Graves' disease is the leading cause of hyperthyroidism and is caused by autoantibodies that stimulate TSHR (TsAbs) causing thyroid growth and unregulated overproduction of thyroid hormones and existing treatments have liabilities (agranulocytosis). In addition, TSHRs are known to be expressed in multiple extrathyroidal tissues including bone, brain, kidney, testis, fat and cells of the immune system but the role of the TSHR in these tissues is not clear. Therefore, TSHR antagonists/inverse agonists could be used as probes of extrathyroidal TSHR function. Finally, TSHR inverse agonists, which are a subclass of antagonists that inhibit agonist-independent (or basal or constitutive) TSHR signaling, could be used to inhibit TSH-independent signaling in patients with recurrent or metastatic thyroid cancer who are receiving thyroid hormone to suppress TSH.
In collaboration between scientist from the NCGC and the NIDDK, a miniaturized HTRF high-throughput screen was developed. It's a cell based assay, where an anti cAMP antibody contains a fluorescent cryptate tag (excitation 337 nm; emission 620 nm) and the acceptor is cAMP-d2 (excitation 620 nm; emission 665 nm). When antibody and cAMP-d2 interact and are excited by a 337 nm light, a FRET occurs resulting in emission at 665 nm. The assay is competition between cAMP-d2 and cAMP (from the cell lysate). The homogeneous protocol allows for one step dispense after stimulation that is automation friendly. In order to confirm specificity of the compounds to the TSHR, a confirmatory assay was conducted on a similar family member, the Luteinizing Hormone (LH) receptor, transfected into a HEK 293 cell line, using an orthogonal detection technology to measure cAMP stimulation: antibody-based Homogeneous Time Resolved Fluorescence (HTRF).
NIH Chemical Genomics Center [NCGC]
NIH Molecular Libraries Probe Centers Network [MLPCN]
Assay Provider: Marvin Gershengorn, NIDDK
Homogeneous Time Resolved Fluorescence (HTRF) cAMP Assay. HEK 293 cells stably transfected with a vector containing the LH receptor and maintained under hygromycin selection were obtained from the laboratory of Dr. Marvin Gershengorn. Compounds were assayed using a HTRF cAMP detection kit (Cisbio) on the LH receptor transfected cell line. Briefly, 750 cells were plated in 2.5 ul/well of complete media (DMEM containing 10 % FCS, and 100 uM RO 20-1724) in 1536 well solid bottom white plates and 23 nl/well compound in DMSO solution or controls was added. Following 30 minute incubation at room temperature, 2.5 ul/well of labeled d2 cAMP and 2.5 ul/well of anti-cAMP antibody (both diluted 1:20 in lysis buffer) were added to each well using a flying reagent dispenser (Aurora Discovery, San Diego) . Plates were measured using the Envision plate reader (PerkinElmer, Boston, MA) with excitation at 330 nm and emissions of 615 nm and 660 nm.
A general note: Quantitative high-throughput screening tests each substance at several concentrations.
Regarding `CCCSc1nsc(NC(=O)Nc2ccc(F)cc2F)n1`, the Potency entry is “inactive”.

For `COc1cc(/C=N/OCC(=O)NC23CC4CC(CC(C4)C2)C3)ccc1OCc1ccccc1`, the Potency entry was “inactive”.

As for `Cc1sc2ncnc(N3CCN(CCOc4ccc(Cl)cc4)CC3)c2c1C`, the Potency entry was “inactive”.

For `COc1ccc(CC(=O)Nc2cccc(-c3nnc(-c4cccc(C)c4)o3)c2)cc1OC`, the Potency is 21.3 µM (active).

With `COc1cccc(-c2nc(-c3ccc(NC(=O)c4cccnc4)cc3)no2)c1`, the Potency entry is “inactive”.

On to `Cc1c(N=Nc2c(-c3ccc([N+](=O)[O-])cc3)[nH]n(C(N)=S)c2=O)cccc1[N+](=O)[O-]`, for which the Potency entry was “inactive”.

For `CCSc1nsc(NC(=O)Nc2cccc(OC)c2)n1`, the Potency entry is “inactive”.

As to `O=C(Nc1nc(-c2ccc(F)cc2)cs1)C1CCN(C(=O)c2ccc(F)cc2)CC1`, the Potency entry is “inactive”.

For `CCOC(=O)c1sc(NC(=O)CSc2n[nH]c(-c3ccncc3)n2)c(C#N)c1C`, the Potency entry is “inactive”.

For the molecule `O=C(NC(Nc1nc2ccc([N+](=O)[O-])cc2s1)(C(F)(F)F)C(F)(F)F)c1cccnc1`, the Potency entry was “inactive”.

Consider `CC1CC1C(=O)N1CCN(S(=O)(=O)c2cc(C(F)(F)F)cc(C(F)(F)F)c2)CC1` (stereo unspecified), for which the Potency result is “inactive”.

Take `O=C(COc1ccc(Cl)cc1)Nc1ncc([N+](=O)[O-])s1`: the Potency result was “inactive”.

Take `O=C1C(SCCO)=C(SCCO)C(=O)c2ccccc21`: the Potency was 26.9 µM (active).

Turning to `O=C1S/C(=C\c2ccc(O)c([N+](=O)[O-])c2)C(=O)N1c1ccccc1Cl`, the Potency entry was “inactive”.

On to `Cc1cc(OCc2cc(C(=O)N(C)C(C)c3ccccn3)no2)cc(C)c1Cl` (stereo unspecified), for which the Potency result is “inactive”.

In the case of `CN(c1ccccc1)S(=O)(=O)c1ccc(NC(=O)c2nc(S(C)(=O)=O)ncc2Cl)cc1`, the Potency is 30.1 µM (active).

With `COc1ccccc1CNC(=O)CSc1nc(N)c(C#N)c(-c2cccs2)c1C#N`, the Potency entry is “inactive”.

On to `COc1ccc(NS(=O)(=O)c2cc(-c3cnc(C4CC4)o3)ccc2C)cc1`, for which the Potency result is “inactive”.

As to `COc1ccc(-c2nc(CS(=O)CC(=O)NCc3ccccc3)c(C)o2)cc1OC` (stereo unspecified), the Potency entry was “inactive”.

With `COc1ccc(OC)c(CCNC(=O)Cn2nc(C)c3c(C)n(-c4ccc(C)cc4)nc3c2=O)c1`, the Potency result was “inactive”.

With `CCc1ccc(-c2cc(C)no2)cc1S(=O)(=O)N1CCN(c2ccccn2)CC1`, the Potency entry was “inactive”.

`O=[N+]([O-])c1ccc(COc2cccc(CNc3ccc(F)cc3)c2)cc1`: the Potency result was “inactive”.

With `CCOC(=O)Cc1csc(NC(=O)COc2ccc(N(C)S(=O)(=O)c3cccs3)cc2)n1`, the Potency result is “inactive”.

Turning to `CC(C)N(Cc1ccccc1)C(=O)COC(=O)c1cnc(Cl)c(Cl)c1`, the Potency result is “inactive”.

As to `Cc1ccccc1NC1c2ccccc2C(=O)N1Cc1ccco1` (stereo unspecified), the Potency entry is “inactive”.

Consider `Nc1nc(SCc2ccccc2Cl)ns1`, for which the Potency entry was “inactive”.

On to `CC1CCN(c2ccccc2NC(=O)c2cc([N+](=O)[O-])ccc2N2CCOCC2)CC1`, for which the Potency result is “inactive”.

On to `O=S(=O)(c1ccc(SCc2ccc(Cl)cc2)nc1)N1CCCC1`, for which the Potency result is “inactive”.

As for `O=C(OCCc1cc2ccccc2c(=O)o1)c1ccccc1C(F)(F)F`, the Potency result was “inactive”.

As to `CCC1CCCCN1S(=O)(=O)c1ccc(NC(=O)c2nc(S(C)(=O)=O)ncc2Cl)cc1` (stereo unspecified), the Potency is 30.1 µM (active).

As to `CSc1nnc(C(C)(C)C)c(=O)n1/N=C/c1c(O)ccc2ccccc12`, the Potency entry was “inactive”.

As to `O=C(Nc1ccc(Cl)c(S(=O)(=O)N2CCOCC2)c1)c1ccc(OCC2CCCO2)cc1` (stereo unspecified), the Potency is 37.9 µM (active).

In the case of `CC1Cc2ccccc2N1C(=O)COC(=O)/C=C/c1cccc(F)c1` (stereo unspecified), the Potency entry was “inactive”.

Take `Cc1cccc2c1NC(=O)C2(c1ccc(O)cc1)c1ccc(O)cc1`: the Potency result was “inactive”.

As for `Cc1ccc(NS(=O)(=O)c2cc(C(=O)Nc3cccc([N+](=O)[O-])c3)ccc2C)cc1`, the Potency result was “inactive”.

With `O=C(CN1C(=O)NC2(CCCCCC2)C1=O)N1CCC(Cc2ccccc2)CC1`, the Potency entry was “inactive”.

Regarding `O=C(CSc1ccc(F)cc1)N1CCC(c2nc3ccccc3s2)CC1`, the Potency result was “inactive”.

Regarding `COc1ccccc1NS(=O)(=O)c1cccc(NC(=O)c2ccc3ccccc3n2)c1`, the Potency result was “inactive”.

Consider `Cc1ccc(S(=O)(=O)Nc2ccccc2N2CCCCC2)cc1`, for which the Potency entry was “inactive”.

Consider `COc1ccc(/C=N/NC(=O)c2ccoc2C)cc1COc1c(C)cccc1C`, for which the Potency result is “inactive”.

Consider `CC1=CC(=O)C(C(C)C)=C/C1=N/OS(=O)(=O)c1ccccc1`, for which the Potency was 21.3 µM (active).

Regarding `CC1CCN(S(=O)(=O)c2cccc(C(=O)N3CCN(c4ccc(F)cc4)CC3)c2)CC1`, the Potency entry was “inactive”.

As to `CCOC(=O)c1sc(NC(=O)c2cc(-c3ccccc3)nc3ccccc23)c(C#N)c1C`, the Potency result is “inactive”.

Take `CC(Sc1nnc(-c2cccs2)n1Cc1ccccc1)C(=O)NCc1ccc2c(c1)OCO2` (stereo unspecified): the Potency entry was “inactive”.

As to `CC(C)c1ccc(/C=C/C(=O)NCCC2=CCCCC2)cc1`, the Potency entry is “inactive”.

For `Cc1cccc(CSCCNC(=O)c2ccc(N(C)S(=O)(=O)c3ccccc3)cc2)c1`, the Potency entry was “inactive”.

`CCCCCCSc1nsc(NC(C)=O)n1`: the Potency result was “inactive”.

For `CCCCNC(=O)c1sc(=S)n2c1[nH]c(=O)c1ccccc12`, the Potency result is “inactive”.

Take `CC(C)c1ccccc1OCCNC(=O)c1cccnc1`: the Potency result was “inactive”.

As for `O=C(OCn1ncc(Cl)c(Cl)c1=O)c1cccc(C(F)(F)F)c1`, the Potency entry is “inactive”.

For `O=Cc1c[nH]c2ccc(C(=O)c3ccccc3)cc12`, the Potency entry was “inactive”.

The values above are taken from PubChem BioAssay AID602293 (National Center for Advancing Translational Sciences (NCATS), 2012).
